According to PubChem BioAssay:
Activity calls are given as the source filed them.

Experiment: JC-1 mitochondrial signal, unstimulated HepG2 cells – cell-based, JC-1 fluorescence, 24 h, 100 nL compound, profiling panel (AID 1167)
Settings: HepG2 mitochondrial potential, higher = more signal
Also: test concentration not given here.

z-score, 0.0858:
CC(C)(C)OC(=O)CC[C@]1(C(=O)NCC(O)CO)N=C(c2ccc(OCCCO)cc2)O[C@H]1c1ccccc1N=[N+]=[N-] (some centres not stated)

z-score, -1.62:
CN1C(=O)[C@@H]2[C@@H](CC(COc3ccccc3)=C3[C@@H](CCc4ccccc4)OB(O)C[C@@H]32)C1=O

z-score, -2:
C=CCOC(=O)[C@H]1[C@@H]2C(=O)O[C@@H](c3ccccc3)[C@@H](c3ccccc3)N2[C@@H](c2ccc(OCCOC(=O)[C@@H]3C[C@@H]4C(=O)N[C@@H](CCCC[N+](C)(C)C)C(=O)N4[C@@H]3c3ccc(O)cc3)cc2)[C@]12C(=O)Nc1ccc(I)cc12

z-score, 3.5:
COc1ccc([Si](C)(C)[C@H]2[C@H](CC(=O)N3CCC[C@H]3CO)O[C@@]3(C(=O)N(Cc4ccc(N5CCCCC5=O)cc4)c4ccccc43)[C@@H]2C)cc1

z-score, 0.552:
O=C(NCc1ccc(F)cc1)[C@H]1C[C@H]2C(=O)N3CCC[C@H]3C(=O)N2[C@H]1c1ccc(O)cc1

Experiment: JC-1 mitochondrial signal, unstimulated adipocytes – cell-based, JC-1 fluorescence, 3T3-L1 adipocytes, 24 h, 100 nL compound, profiling panel (AID 1168)
Settings: JC-1 mitochondrial fluorescence, higher = more signal, called active from +8 up or from −8 down

z-score, inactive:
COC(=O)[C@@]1(Cc2ccc(F)cc2)[C@H]2c3cc(C(=O)N(C)C)n(CCc4ccc(O)c(O)c4)c3C[C@H]2CN1C(=O)c1ccccc1 0.243
CCOC(=O)C1=CC[C@@H](c2ccc(OC)cc2)N(S(=O)(=O)c2ccc(C)cc2)[C@H]1c1ccc(C)cc1 -0.717
[N-]=[N+]=NCc1ccccc1[C@@H]1OC(c2ccc(OCCCO)cc2)=N[C@]1(Cc1ccccc1N=[N+]=[N-])C(=O)O -1.48
COC(=O)[C@@]1(Cc2ccccc2)[C@H]2c3cc(C(=O)N(C)C)n(CCSC(=N)N)c3C[C@H]2CN1C(=O)c1ccccc1 -1.1
Cc1ccc(S[C@]2(C(=O)NC(C)C)CC(=O)N(C3CCCCC3)[C@@H]2c2ccc(CO)cc2I)cc1 -0.0605
COC(=O)C(CC#Cc1ccc2c(c1)[C@]1(C(=O)N2)[C@H](C(=O)N2CCc3cc(OC)c(OC)cc3C2)[C@H]2C(=O)O[C@H](c3ccccc3)[C@H](c3ccccc3)N2[C@@H]1c1ccccc1OCCO)C(=O)OC 0.968
C=CC[C@@]12N=C(c3ccc(OCCCO)cc3)O[C@@H]1c1ccccc1N(CCC)C2=O 2.64
CCC(CC)C(O)C1C=CC2C(=O)N(c3ccccc3)C(=O)C2N1Nc1ccccc1F (configuration not stated) -0.147
C=C(COC)/C(=C/C[C@H](OC(C)=O)c1ccccc1OCCO)c1cc(C(=O)OC)ccc1OC -0.112
CN(C)CCCC[C@@H]1NC(=O)[C@@H]2C[C@H](C(=O)NCCCCCN)[C@H](c3cccc(OCCO)c3)N2C1=O -1.03
COC(=O)C[C@H]1O[C@@]2(C[C@@H]1[Si](C)(C)C)C(=O)N(C)c1ccccc12 0.63
NC(=O)N1C(=O)C2C(C1=O)C1C=C(CCCO)C2C(C2CC2)N1Cc1sc2ccccc2c1Cl (configuration not stated) 0.0485
CCOC(=O)C1=CCC(c2cc3ccccc3[nH]2)N(CCN2CC(C(=O)OCC)=CCC2c2cc3ccccc3[nH]2)C1 (configuration not stated) -0.73
COCC(=C=CC[C@H](O)c1ccccc1OCCO)C[C@H](O)COCc1ccccc1 -0.437
COc1ccc([Si](C)(C)[C@@H]2[C@@H](CC(=O)N3CCC[C@H]3CO)O[C@]3(C(=O)N(Cc4ccc(N5CCOC5=O)cc4)c4ccccc43)[C@H]2C)cc1 1.67
C=C(CCCC)C(=O)CC[C@H](OC(=O)c1ccccc1-c1ccccc1C(=O)O)c1ccc(OCCO)cc1 -0.245
COC(=O)[C@@]1(Cc2ccc(F)cc2)[C@H]2c3cc(C(=O)N4CCCC4)n(Cc4ccccn4)c3C[C@H]2CN1C(=O)c1ccccc1 -0.474
O=C1NC(=O)C2C1C=CC(C(O)c1ccc([N+](=O)[O-])cc1)N2Nc1ccccn1 (configuration not stated) -0.713
CCCC#C[Si](O[C@H](CC)c1cn(Cc2ccccc2)nn1)(C(C)C)C(C)C -0.497
COCCCNC(=O)[C@@]1(CCC(=O)OC(C)(C)C)COC(c2ccc(OCCCO)cc2)=N1 -1.05
C=C(CCCC)/C(=C/C[C@H](OC(C)=O)c1cccc(OCCO)c1)c1cnc2ccccc2c1 0.0664
CN(C)C(=O)[C@]1(Cc2ccccc2)N=C(c2ccc(OCCCO)cc2)O[C@@H]1c1ccccc1CN=[N+]=[N-] 0.0148
